Results reported in PubChem BioAssay AID1220 (Sanford-Burnham Center for Chemical Genomics, 2008).
Hit rate of the full screen: of about 190,000 compounds, about 1,300 (0.68%) were called active. Rule as the data show it: active = inhibition above about 50%; inactive = the rest. The list comes from a sample in which actives are over-represented; it also holds similar structures and randomly drawn compounds.

target: Mannose-6-phosphate isomerase (Homo sapiens) (UniProt P34949); assay: MPI inhibition at elevated mannose 6-phosphate – biochemical, fluorescence intensity, high mannose 6-phosphate, primary screen (AID 1220); details: recombinant PMI enzyme, coupled fluorescence intensity; at 20 µM; stronger effect = higher value
Sequence (P34949 whole entry, looked up): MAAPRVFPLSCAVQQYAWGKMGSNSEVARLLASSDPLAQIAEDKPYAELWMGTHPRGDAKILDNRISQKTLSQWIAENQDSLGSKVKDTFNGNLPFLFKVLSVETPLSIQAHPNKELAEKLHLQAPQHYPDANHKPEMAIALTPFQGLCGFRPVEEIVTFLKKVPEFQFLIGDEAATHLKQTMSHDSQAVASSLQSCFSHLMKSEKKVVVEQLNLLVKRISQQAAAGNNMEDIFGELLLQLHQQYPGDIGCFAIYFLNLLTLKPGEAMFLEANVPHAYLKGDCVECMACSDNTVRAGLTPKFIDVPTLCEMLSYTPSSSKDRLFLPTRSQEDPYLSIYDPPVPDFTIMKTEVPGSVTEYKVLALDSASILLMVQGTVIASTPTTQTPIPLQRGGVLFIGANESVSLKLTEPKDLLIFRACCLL

SMILES | inhibition
COc1ccc(/C=N/NC(=O)c2nn(-c3ccccc3)c(=O)c3c(N)scc23)cc1 | 52.4% (active)
COc1cc(/C=C2\CC/C(=C\c3cc(OC)c(OC)c(OC)c3)C2=O)cc(OC)c1OC | 11.2% (inactive)
CSCCC(NS(=O)(=O)/C=C/c1ccccc1)C(=O)O (centres undefined) | -6.2% (inactive)
O=C(COS(=O)c1ccccc1)Nc1cc(Cl)ccc1N1CCOCC1 (centres undefined) | 8.4% (inactive)
CCOc1cc(C(=O)N2CCN(c3ccc(C(C)=O)cc3)CC2)cc(OCC)c1OCC | 6.8% (inactive)
O=S(=O)(Nc1nc2ccccc2nc1Cl)c1ccccc1 | -6.6% (inactive)
CCOc1ccc(C(C)=O)cc1CSc1nnc(-c2cccs2)n1CC1CCCO1 (centres undefined) | 10.7% (inactive)
COC(=O)/C=C1\N/C(=N\c2nc(C)cc(C)n2)N(c2ccc(C)cc2)C1=O | -5.3% (inactive)
CCCCC(=O)Nc1ccc(NC(=O)c2cc(OC)c(OC)c(OC)c2)cn1 | 3.2% (inactive)
COC(=O)c1ccc(NC(=S)Nc2ccc(O)cc2)cc1 | -3.3% (inactive)
Cc1ccc2nc(N3CCCCC3)c(C=O)c(=O)n2c1 | -6.8% (inactive)
COC(=O)c1ccccc1NC1=C/C(=N\S(=O)(=O)c2cccs2)c2ccccc2C1=O | -25.4% (inactive)
CCOc1ccc(-c2csc(NC(=O)CSC3=NC(=O)CN3C(C)=O)n2)c2ccccc12 | 14.8% (inactive)
NS(=O)(=O)c1ccc(C(=O)O)cc1 | -8% (inactive)
COc1cc(OC)cc(C(=O)NCC2CCCO2)c1 (centres undefined) | 12.6% (inactive)
Cc1ccc(NC(=O)c2cc(C)n(-c3ccccc3)c2C)cc1 | 9.3% (inactive)
COc1ccc(C=C2C(=O)c3ccccc3C2=O)cc1O | 60.8% (active)
Cc1cccc(N2C(=O)c3cccc(Oc4ccc(Cl)cc4)c3C2=O)c1 | 13.8% (inactive)
Cc1n[nH]c(=S)n1/N=C/c1ccc(-c2ccccc2[N+](=O)[O-])o1 | 21.2% (inactive)
CC(C)CCNC(=O)C(NS(=O)(=O)c1ccc2c(c1)c(=O)n(C)c(=O)n2C)c1ccccc1 (centres undefined) | -11.2% (inactive)
Cc1cc(C)c(C(=O)Nc2ccc(S(=O)(=O)Nc3onc(C)c3C)cc2)c(C)c1 | 7.8% (inactive)
Cc1ccc(CN2CCN(/N=C/c3ccc(Cl)c([N+](=O)[O-])c3)CC2)cc1 | 15.3% (inactive)

SMILES | inhibition
CCCC(O)(c1ccc(Cl)cc1)C(CN1CCOCC1)c1ccccc1 (centres undefined) | 5.2% (inactive)
Cc1ccc(-c2cc(-c3ccccc3)nc(Cl)n2)cc1 | 12.5% (inactive)
O=C(c1cc(-c2ccco2)on1)N1CCOCC1 | 26.3% (inactive)
CCOC(=O)Cn1c(=O)oc2cc(S(=O)(=O)Nc3c(C)cc(C)cc3C)ccc21 | 5.9% (inactive)
CCOC(=O)N1CCN(C(=S)Nc2cccc(C)c2C)CC1 | 8.4% (inactive)
CCCC(=O)Nc1ccccc1N1CCN(C(=O)C(C)C)CC1 | -0.1% (inactive)
COc1ccc(NC(=O)c2cccc(S(=O)(=O)N3CCOCC3)c2)cn1 | -1.9% (inactive)
Nc1nc(Cl)cc(Sc2ccc3ccccc3c2)n1 | 1% (inactive)
COC(=O)C1=C(C)NC(C)=C(C(=O)OC)C1c1ccc(-c2cc(Cl)ccc2Cl)o1 | -1.9% (inactive)
O=C1Nc2ccccc2Oc2cc([N+](=O)[O-])cc(Oc3ccccc3)c21 | -3.2% (inactive)
COc1ccc(NCc2cc3ccccc3[nH]c2=O)cc1 | 59.2% (active)
CCC1CCCCN1C(=O)c1c[nH]c2ccc(S(=O)(=O)N(C)c3ccc(Cl)cc3)cc2c1=O (centres undefined) | 1.6% (inactive)
c1ccc(COCCN2CCN(CCOCc3ccccc3)CC2)cc1 | 3.2% (inactive)
CC(C)N1CC=C2C(C#N)=C(N)C(C#N)(C#N)[C@H](c3ccoc3)[C@H]2C1 | 58.4% (active)
N#CC1=C(N)SC(N)=C(C#N)C1c1c(Cl)cccc1Cl | 6% (inactive)
Cc1cc(C)n(CCCO)c(=O)c1C#N | -3.9% (inactive)
COc1cccc(C2CC(=O)N3CN(c4ccccc4F)CSC3=C2C#N)c1 (centres undefined) | -11.4% (inactive)
Cc1ccc(NC(=S)Nc2ccc3cn[nH]c3c2)cc1 | 57.8% (active)
COc1ccccc1OCC(=O)Sc1ccc(C)cc1 | 13% (inactive)
COc1ccc(Cn2c(N)c(C#N)c3nc4ccccc4nc32)cc1 | 15.1% (inactive)
Cc1cccc2cc(C3CC(c4cccs4)=NN3C(=O)CCC(=O)O)c(Cl)nc12 (centres undefined) | 8.9% (inactive)
O=C1NC(=S)S/C1=C\c1ccc(SCc2ccccc2)o1 | 66.9% (active)

SMILES | inhibition
Cc1csc(=Nc2cccnc2)n1Cc1ccco1 | 2.8% (inactive)
O=C(CNC(=S)N(CCCN1CCOCC1)Cc1cccs1)N1CCOCC1 | -1.9% (inactive)
Nc1ccccc1C(=O)N(Cc1ccccc1)Cc1ccccc1 | -1.7% (inactive)
O=C1CN(C(=O)COC(=O)/C=C/c2ccco2)c2ccccc2N1 | 1.6% (inactive)
CN1C(=O)c2ccc(NC(=S)NC(=O)C(C)(C)C)cc2C1=O | 8.4% (inactive)
COCCCNC(=S)Nc1ccc(C)cc1[N+](=O)[O-] | 5.7% (inactive)
O=C(Nc1cccc(NC(=O)c2cccnc2)c1)c1cccnc1 | 7.6% (inactive)
COc1cc(N)cc(NC(=O)c2ccncc2)c1 | 50.4% (active)
COCCNCC1C(Oc2ccc(Cl)cc2)C(=O)N1c1ccccc1C (centres undefined) | 50.7% (active)
CCN(CC)S(=O)(=O)c1ccc(Cl)c(NC(=O)c2ccc(C#N)cc2)c1 | -3.1% (inactive)
COc1ccc(/C=N/OCC(=O)Nc2ccc3c(c2)OCO3)c(OC)c1 | 10.9% (inactive)
CCc1cccc(NC(=O)CS(=O)Cc2nc(-c3ccc(C)cc3)oc2C)c1 (centres undefined) | 6.8% (inactive)
O=C1C=C(NCc2ccccc2)c2ccccc2C1=O | 7.9% (inactive)
CC(/C=N/Nc1nc(C)cc(=O)[nH]1)=C\c1ccccc1 | -78.9% (inactive)
CC1(C)Oc2ccc(C(=O)N3CCCCC3)cc2N(CC(=O)NCc2ccccc2)C1=O | 107% (active)
CCCCNC(=O)c1onc(CSc2cc(C)cc(C)c2)c1C(=O)O | -4% (inactive)
COc1ccc(N2C(N)=C(C#N)C(c3ccsc3)C3=C2CCCC3=O)c(OC)c1 (centres undefined) | 62% (active)
CC1CC(C)CN(CC(=O)c2cccs2)C1 (centres undefined) | -20.3% (inactive)
Nc1nc(SCC(=O)NCC2CCCO2)n[nH]1 (centres undefined) | 5.9% (inactive)
CCCOC(=O)c1cc(NC(=O)/C=C/c2ccccc2)ccc1O | 14.7% (inactive)
